# Experimental data published in article PMC7862700, “An all-to-all approach to the identification of sequence-specific readers for epigenetic DNA modifications on cytosine”.
# Legend:
# Assay in all cases: DAPPL (digital affinity profiling via proximity ligation, sequencing); 10 mM Tris-HCl pH 7.5, 50 mM NaCl, 1 mM DTT, 4% glycerol, room temperature, 30 min; GST-TFs on glutathione beads, 16-mer random dsDNA library, 0.1% formaldehyde crosslink after washing; high values mean tight binding
# FEV = molecular target: T1, FEV (Homo sapiens, UniProt Q99581 1-238); settings: protein: recombinant; tags: N-terminal GST; dsDNA, one strand shown
# T1 sequence: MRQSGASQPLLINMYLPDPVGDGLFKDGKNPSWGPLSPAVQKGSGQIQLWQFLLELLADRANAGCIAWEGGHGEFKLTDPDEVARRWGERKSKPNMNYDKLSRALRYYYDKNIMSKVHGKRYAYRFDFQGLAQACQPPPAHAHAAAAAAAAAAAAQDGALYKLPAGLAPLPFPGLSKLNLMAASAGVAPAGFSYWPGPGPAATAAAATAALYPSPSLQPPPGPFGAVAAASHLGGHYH
# Outline: (§1)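 In yeast, human transcription factors were expressed with a GST fusion, then pulled down on glutathione beads and given DNA barcodes. Pooled with a tag-only sample, they were exposed to 200 nmole of a 16-mer random double-stranded DNA library (Tris/NaCl/DTT/glycerol buffer, room temperature, 30 min), washed, crosslinked with 0.1% formaldehyde, proximity-ligated using BsaI/T4 ligase for 1 h at 37 °C, PCR-amplified and read on an Illumina NextSeq500. Each hexamer's frequency of reads for a factor, divided by the matching frequency for the tag-only sample, gives the binding signal.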
# ETV5 = ETV5 (Homo sapiens, UniProt P41161 1-510); settings: protein: recombinant; tags: N-terminal GST; dsDNA, one strand shown
# Outline: as §1
# HSF1 = HSF1 (Homo sapiens, UniProt Q00613 1-529); settings: protein: recombinant; tags: N-terminal GST; chain copies: 3; dsDNA, one strand shown
# Outline: as §1
# SPIC = molecular target: T2, SPIC (Homo sapiens, UniProt Q8N5J4 1-248); settings: protein: recombinant; tags: N-terminal GST; dsDNA, one strand shown
# T2 sequence: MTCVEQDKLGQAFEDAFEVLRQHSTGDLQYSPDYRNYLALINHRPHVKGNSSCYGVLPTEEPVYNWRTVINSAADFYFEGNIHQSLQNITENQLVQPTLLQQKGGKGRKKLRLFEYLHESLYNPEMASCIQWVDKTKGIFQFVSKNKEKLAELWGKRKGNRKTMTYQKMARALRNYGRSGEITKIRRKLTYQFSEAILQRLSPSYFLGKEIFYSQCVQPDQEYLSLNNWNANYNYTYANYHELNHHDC
# Outline: as §1
# ELF4 = ELF4 (Homo sapiens, UniProt Q99607 1-663); settings: protein: recombinant; tags: N-terminal GST; dsDNA, one strand shown
# Outline: as §1
# ELK4 = molecular target: T3, ELK4 (Homo sapiens, UniProt P28324-2 1-405); settings: protein: recombinant; tags: N-terminal GST; dsDNA, one strand shown
# T3 sequence: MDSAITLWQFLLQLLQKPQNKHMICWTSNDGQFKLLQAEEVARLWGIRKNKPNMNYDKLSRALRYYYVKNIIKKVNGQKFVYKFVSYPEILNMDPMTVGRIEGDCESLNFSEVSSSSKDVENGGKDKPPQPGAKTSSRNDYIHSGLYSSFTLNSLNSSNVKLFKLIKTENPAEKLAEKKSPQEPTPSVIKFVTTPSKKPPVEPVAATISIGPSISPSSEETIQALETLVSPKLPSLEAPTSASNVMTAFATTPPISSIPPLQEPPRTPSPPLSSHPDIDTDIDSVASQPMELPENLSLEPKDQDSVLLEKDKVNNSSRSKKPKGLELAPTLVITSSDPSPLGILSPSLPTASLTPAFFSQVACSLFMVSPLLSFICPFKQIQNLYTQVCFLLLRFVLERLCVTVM
# Outline: as §1
# ETV2 = molecular target: T4, ETV2 (Homo sapiens, UniProt O00321 1-342); settings: protein: recombinant; tags: N-terminal GST; dsDNA, one strand shown
# T4 sequence: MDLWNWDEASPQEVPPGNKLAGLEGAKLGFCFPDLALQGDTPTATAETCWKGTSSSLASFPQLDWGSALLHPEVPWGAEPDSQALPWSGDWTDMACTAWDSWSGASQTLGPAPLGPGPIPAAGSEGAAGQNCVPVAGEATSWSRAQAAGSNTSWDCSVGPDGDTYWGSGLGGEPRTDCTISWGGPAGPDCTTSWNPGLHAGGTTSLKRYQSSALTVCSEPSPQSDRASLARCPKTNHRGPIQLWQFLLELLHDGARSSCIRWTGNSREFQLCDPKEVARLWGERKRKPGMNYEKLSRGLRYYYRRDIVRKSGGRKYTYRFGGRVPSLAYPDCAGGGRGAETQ
# Outline: as §1
# ELF3 = molecular target: T5, ELF3 (Homo sapiens, UniProt P78545 1-371); settings: protein: recombinant; tags: N-terminal GST; dsDNA, one strand shown
# T5 sequence: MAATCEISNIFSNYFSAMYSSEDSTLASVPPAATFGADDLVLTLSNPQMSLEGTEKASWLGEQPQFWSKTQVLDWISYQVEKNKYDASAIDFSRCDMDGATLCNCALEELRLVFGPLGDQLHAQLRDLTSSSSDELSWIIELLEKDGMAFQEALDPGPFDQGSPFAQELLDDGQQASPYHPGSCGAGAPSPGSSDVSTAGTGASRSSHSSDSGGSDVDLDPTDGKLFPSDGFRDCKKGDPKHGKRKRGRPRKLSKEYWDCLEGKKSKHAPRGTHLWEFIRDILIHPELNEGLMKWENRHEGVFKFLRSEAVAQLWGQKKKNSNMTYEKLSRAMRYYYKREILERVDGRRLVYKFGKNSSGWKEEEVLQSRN
# Outline: as §1
# CRX = CRX (Homo sapiens, UniProt O43186 1-299); settings: protein: recombinant; tags: N-terminal GST; dsDNA, one strand shown
# Outline: as §1
# ETV1 = ETV1 (Homo sapiens, UniProt P50549 1-477); settings: protein: recombinant; tags: N-terminal GST; dsDNA, one strand shown
# Outline: as §1
# ERF = molecular target: T6, ERF (Homo sapiens, UniProt P50548 1-548); settings: protein: recombinant; tags: N-terminal GST; dsDNA, one strand shown
# T6 sequence: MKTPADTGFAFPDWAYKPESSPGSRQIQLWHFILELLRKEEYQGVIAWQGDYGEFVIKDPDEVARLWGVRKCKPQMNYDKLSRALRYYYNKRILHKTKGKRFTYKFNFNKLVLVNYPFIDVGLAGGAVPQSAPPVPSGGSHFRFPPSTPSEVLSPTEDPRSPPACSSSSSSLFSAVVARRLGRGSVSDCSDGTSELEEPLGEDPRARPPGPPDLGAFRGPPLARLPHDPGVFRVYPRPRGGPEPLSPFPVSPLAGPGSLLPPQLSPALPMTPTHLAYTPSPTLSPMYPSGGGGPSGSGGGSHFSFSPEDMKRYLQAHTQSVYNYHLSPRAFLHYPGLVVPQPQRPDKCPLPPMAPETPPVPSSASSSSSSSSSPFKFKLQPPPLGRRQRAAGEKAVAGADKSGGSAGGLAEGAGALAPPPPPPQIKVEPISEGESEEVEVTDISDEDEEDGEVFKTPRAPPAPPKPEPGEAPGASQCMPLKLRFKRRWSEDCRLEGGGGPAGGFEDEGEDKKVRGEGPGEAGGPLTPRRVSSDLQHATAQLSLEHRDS
# Outline: as §1
# ETV3L = molecular target: T7, ETV3L (Homo sapiens, UniProt Q6ZN32 1-361); settings: protein: recombinant; tags: N-terminal GST; dsDNA, one strand shown
# T7 sequence: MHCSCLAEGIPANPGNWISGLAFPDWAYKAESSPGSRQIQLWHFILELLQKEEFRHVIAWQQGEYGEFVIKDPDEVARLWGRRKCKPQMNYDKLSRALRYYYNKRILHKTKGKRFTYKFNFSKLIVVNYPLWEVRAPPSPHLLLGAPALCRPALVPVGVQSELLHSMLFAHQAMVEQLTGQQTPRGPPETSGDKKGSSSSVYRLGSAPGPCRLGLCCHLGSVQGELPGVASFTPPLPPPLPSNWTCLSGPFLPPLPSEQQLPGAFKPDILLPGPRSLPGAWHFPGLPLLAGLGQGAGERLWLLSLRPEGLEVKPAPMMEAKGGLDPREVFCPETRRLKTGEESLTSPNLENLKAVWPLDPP
# Outline: as §1
# ETS2 = molecular target: T8, ETS2 (Homo sapiens, UniProt P15036 1-469); settings: protein: recombinant; tags: N-terminal GST; dsDNA, one strand shown
# T8 sequence: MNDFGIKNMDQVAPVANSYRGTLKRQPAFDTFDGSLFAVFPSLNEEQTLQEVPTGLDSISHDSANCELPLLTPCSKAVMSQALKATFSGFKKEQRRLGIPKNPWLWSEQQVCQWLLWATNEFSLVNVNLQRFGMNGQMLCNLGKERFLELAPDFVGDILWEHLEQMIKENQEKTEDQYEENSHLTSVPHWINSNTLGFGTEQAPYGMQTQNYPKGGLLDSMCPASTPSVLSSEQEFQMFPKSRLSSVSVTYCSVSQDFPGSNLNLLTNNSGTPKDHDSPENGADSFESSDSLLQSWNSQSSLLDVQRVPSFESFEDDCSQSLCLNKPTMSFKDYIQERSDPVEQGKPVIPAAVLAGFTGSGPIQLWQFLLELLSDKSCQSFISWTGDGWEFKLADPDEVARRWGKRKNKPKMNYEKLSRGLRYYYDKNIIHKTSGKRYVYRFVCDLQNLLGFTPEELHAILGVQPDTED
# Outline: as §1
# SPDEF = molecular target: T9, SPDEF (Homo sapiens, UniProt O95238 1-335); settings: protein: recombinant; tags: N-terminal GST; dsDNA, one strand shown
# T9 sequence: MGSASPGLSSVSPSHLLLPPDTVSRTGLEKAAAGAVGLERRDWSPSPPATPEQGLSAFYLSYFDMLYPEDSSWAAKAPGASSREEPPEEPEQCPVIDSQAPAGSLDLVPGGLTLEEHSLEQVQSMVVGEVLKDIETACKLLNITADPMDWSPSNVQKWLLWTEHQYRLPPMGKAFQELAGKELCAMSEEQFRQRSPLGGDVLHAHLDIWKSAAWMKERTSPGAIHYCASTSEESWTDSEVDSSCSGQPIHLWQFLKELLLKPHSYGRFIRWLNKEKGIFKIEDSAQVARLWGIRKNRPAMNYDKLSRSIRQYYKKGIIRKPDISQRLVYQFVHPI
# Outline: as §1
# ETV7 = molecular target: T10, ETV7 (Homo sapiens, UniProt Q9Y603 1-341); settings: protein: recombinant; tags: N-terminal GST; dsDNA, one strand shown
# T10 sequence: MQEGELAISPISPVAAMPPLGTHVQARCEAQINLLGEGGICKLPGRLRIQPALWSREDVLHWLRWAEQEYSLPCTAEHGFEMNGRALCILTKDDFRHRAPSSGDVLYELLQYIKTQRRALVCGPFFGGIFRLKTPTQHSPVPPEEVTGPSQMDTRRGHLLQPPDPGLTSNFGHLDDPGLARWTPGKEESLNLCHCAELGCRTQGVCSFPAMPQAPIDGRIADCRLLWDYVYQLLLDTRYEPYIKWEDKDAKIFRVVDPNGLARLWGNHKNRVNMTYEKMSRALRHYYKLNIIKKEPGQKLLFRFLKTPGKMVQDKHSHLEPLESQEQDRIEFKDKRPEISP
# Outline: as §1
# ELF5 = molecular target: T11, ELF5 (Homo sapiens, UniProt Q9UKW6-2 1-255); settings: protein: recombinant; tags: N-terminal GST; dsDNA, one strand shown
# T11 sequence: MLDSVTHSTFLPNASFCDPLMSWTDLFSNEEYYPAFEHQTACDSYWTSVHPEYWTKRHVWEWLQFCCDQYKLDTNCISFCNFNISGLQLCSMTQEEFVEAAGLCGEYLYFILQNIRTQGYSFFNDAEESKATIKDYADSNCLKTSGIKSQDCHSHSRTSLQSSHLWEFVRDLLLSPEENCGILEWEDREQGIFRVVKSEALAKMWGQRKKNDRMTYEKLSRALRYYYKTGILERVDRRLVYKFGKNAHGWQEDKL
# Outline: as §1
# ETV3 = molecular target: T12, ETV3 (Homo sapiens, UniProt P41162-2 1-143); settings: protein: recombinant; tags: N-terminal GST; dsDNA, one strand shown
# T12 sequence: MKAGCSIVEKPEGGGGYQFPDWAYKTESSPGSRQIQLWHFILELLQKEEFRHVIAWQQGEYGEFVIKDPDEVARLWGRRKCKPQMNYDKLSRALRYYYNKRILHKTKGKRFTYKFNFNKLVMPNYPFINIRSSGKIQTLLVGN
# Outline: as §1
# ETV6 = ETV6 (Homo sapiens, UniProt P41212 1-452); settings: protein: recombinant; tags: N-terminal GST; dsDNA, one strand shown
# Outline: as §1
# Chain of CRX (O43186 whole entry): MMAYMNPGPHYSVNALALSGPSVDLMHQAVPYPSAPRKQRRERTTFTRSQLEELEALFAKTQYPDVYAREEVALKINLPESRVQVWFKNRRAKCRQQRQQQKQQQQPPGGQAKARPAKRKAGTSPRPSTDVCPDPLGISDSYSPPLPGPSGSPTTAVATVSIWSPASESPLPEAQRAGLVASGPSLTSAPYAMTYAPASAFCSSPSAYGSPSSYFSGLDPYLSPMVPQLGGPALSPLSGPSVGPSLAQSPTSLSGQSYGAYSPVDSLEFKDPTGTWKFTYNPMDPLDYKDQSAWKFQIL
# Chain of ELF4 (Q99607 whole entry): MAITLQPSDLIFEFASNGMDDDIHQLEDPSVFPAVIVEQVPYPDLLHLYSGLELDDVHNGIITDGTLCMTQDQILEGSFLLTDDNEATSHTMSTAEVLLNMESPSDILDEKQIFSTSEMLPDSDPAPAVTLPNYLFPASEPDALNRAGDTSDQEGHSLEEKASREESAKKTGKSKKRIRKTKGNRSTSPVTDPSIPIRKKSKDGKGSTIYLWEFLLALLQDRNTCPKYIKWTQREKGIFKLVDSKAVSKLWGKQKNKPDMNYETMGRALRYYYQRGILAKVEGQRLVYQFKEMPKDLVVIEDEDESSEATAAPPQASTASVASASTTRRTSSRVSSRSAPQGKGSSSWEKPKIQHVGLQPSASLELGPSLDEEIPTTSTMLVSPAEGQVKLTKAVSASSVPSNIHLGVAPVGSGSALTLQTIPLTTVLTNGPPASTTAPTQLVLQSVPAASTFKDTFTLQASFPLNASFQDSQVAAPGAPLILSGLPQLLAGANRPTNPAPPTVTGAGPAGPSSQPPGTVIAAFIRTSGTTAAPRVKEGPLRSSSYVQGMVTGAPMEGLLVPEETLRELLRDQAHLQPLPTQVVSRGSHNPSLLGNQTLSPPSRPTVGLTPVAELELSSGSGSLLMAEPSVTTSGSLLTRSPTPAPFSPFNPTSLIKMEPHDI
# Chain of HSF1 (Q00613 whole entry): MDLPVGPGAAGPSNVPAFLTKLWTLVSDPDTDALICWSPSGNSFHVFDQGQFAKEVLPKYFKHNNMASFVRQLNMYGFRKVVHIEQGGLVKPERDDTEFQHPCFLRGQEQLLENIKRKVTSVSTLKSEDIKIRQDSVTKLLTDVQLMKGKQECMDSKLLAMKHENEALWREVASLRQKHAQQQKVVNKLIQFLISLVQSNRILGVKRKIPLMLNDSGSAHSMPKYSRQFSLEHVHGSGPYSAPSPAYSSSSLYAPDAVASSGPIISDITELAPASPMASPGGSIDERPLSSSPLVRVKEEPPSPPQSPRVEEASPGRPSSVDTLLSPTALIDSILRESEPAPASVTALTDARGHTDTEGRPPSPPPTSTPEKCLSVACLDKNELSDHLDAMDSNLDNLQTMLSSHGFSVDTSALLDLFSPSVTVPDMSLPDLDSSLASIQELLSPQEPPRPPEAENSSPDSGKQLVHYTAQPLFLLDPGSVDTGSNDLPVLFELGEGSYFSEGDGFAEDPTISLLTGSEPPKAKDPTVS
# Chain of ETV1 (P50549 whole entry): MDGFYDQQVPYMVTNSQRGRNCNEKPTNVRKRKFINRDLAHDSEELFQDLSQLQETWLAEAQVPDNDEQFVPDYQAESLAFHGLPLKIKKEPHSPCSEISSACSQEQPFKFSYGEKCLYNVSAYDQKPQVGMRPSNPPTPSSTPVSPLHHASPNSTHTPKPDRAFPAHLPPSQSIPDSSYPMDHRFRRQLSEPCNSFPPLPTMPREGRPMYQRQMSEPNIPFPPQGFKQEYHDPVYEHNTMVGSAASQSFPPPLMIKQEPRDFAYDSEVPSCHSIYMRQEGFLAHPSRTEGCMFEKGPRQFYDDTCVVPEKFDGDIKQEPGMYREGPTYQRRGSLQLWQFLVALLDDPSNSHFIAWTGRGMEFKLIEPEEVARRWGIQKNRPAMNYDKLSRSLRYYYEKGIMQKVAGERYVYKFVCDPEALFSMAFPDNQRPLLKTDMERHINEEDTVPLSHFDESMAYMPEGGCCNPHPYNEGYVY
# Chain of ETV6 (P41212 whole entry): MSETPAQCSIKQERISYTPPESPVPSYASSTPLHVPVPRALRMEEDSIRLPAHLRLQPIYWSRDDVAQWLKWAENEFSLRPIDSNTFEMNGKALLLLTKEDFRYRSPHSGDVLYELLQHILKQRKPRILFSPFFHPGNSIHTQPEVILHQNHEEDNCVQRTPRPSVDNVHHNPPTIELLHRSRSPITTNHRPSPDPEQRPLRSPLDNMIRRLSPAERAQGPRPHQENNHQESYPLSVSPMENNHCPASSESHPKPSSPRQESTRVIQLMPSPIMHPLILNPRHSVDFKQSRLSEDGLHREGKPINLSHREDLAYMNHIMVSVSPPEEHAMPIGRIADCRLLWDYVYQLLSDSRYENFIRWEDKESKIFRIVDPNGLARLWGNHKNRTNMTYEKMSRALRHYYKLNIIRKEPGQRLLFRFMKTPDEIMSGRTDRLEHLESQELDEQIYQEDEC
# Chain of ETV5 (P41161 whole entry): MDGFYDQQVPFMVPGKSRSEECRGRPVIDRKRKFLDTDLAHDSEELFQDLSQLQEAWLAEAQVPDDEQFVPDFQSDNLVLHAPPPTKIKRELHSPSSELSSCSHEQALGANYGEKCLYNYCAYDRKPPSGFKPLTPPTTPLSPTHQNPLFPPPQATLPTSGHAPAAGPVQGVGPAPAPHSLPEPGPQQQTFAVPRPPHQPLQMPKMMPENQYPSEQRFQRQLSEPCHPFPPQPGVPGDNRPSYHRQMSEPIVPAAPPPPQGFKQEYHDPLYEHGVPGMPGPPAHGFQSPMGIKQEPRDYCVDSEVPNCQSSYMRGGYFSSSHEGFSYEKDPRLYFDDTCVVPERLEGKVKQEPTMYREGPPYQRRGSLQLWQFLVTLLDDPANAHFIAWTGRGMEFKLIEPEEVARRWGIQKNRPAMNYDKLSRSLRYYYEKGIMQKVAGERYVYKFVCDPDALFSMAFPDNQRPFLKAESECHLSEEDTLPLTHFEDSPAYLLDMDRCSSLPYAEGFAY
sequence,measurement,setting,value
CCTAAA,binding signal,FEV,"1.27 fold enrichment (6-mer frequency, TF over GST control)"
same,binding signal,ETV5,"1.33 fold enrichment (6-mer frequency, TF over GST control)"
same,binding signal,HSF1,"1.37 fold enrichment (6-mer frequency, TF over GST control)"
same,binding signal,SPIC,"1.32 fold enrichment (6-mer frequency, TF over GST control)"
same,binding signal,ELF4,"1.35 fold enrichment (6-mer frequency, TF over GST control)"
same,binding signal,ELK4,"1.29 fold enrichment (6-mer frequency, TF over GST control)"
same,binding signal,ETV2,"1.25 fold enrichment (6-mer frequency, TF over GST control)"
same,binding signal,ELF3,"1.4 fold enrichment (6-mer frequency, TF over GST control)"
same,binding signal,CRX,"1.61 fold enrichment (6-mer frequency, TF over GST control)"
same,binding signal,ETV1,"1.31 fold enrichment (6-mer frequency, TF over GST control)"
same,binding signal,ERF,"1.4 fold enrichment (6-mer frequency, TF over GST control)"
same,binding signal,ETV3L,"1.32 fold enrichment (6-mer frequency, TF over GST control)"
same,binding signal,ETS2,"1.33 fold enrichment (6-mer frequency, TF over GST control)"
same,binding signal,SPDEF,"1.32 fold enrichment (6-mer frequency, TF over GST control)"
same,binding signal,ETV7,"1.34 fold enrichment (6-mer frequency, TF over GST control)"
same,binding signal,ELF5,"1.27 fold enrichment (6-mer frequency, TF over GST control)"
same,binding signal,ETV3,"1.28 fold enrichment (6-mer frequency, TF over GST control)"
same,binding signal,ETV6,"1.25 fold enrichment (6-mer frequency, TF over GST control)"
